Data taken from PubChem BioAssay (NCATS).
The list shows a part of the results. Records with an inconclusive call do not appear. The source made the active and inactive calls. Calls follow the shape of the dose curve; as a rule, active = well fitted inhibition curve with a large enough effect; inconclusive = small, poorly fitted or top-dose-only effect; inactive = no such curve, though single readings can be large or run the other way.

assay: qHTS screen for small molecules that inhibit ELG1-dependent DNA repair: Hit Confirmation in Cell-Based Luciferin Assay (AID 624247); settings: cell-free firefly luciferase luminescence counter-screen, ViewLux; series mostly up to 46.1 µM
Description: Cancer cells divide rapidly compared to normal cells in the body. During cell division, cancer cells need to duplicate their genome by DNA replication. The failure of genome duplication leads to cancer cells' death. Therefore, inhibitors of DNA replication could specifically kill cancer cells. Based on this concept, many chemotherapeutic agents were developed and have been used to treat cancer patients. However, there are a limited number of agents available in the clinical setting, and some of those that do exist have low efficacy and severe side effects. Therefore, if we can find the compounds that effectively block DNA replication either by directly damaging DNA or by inhibiting other cellular mechanisms, the options for cancer treatment will be broadened. With this in mind, we developed a quantitative high-throughput ELG1-luciferase reporter gene assay. Small molecules that specifically block ELG1 function in response to DNA damage can be identified by monitoring the suppression of luciferase activity. Since ELG1 defines a pathway for repairing DNA damage, agents blocking ELG1 function can be used to sensitize cancer cells to chemotherapeutic agents whose mechanism of action involves the induction of DNA damage. NIH Molecular Libraries Probe Production Network [MLPCN] NIH Chemical Genomics Center [NCGC] MLPCN Grant: R03 MH092164 Assay Provider: Kyungjae Myung, NHGRI, NIH
3 µL of substrate reagent will be pipetted into each well in 1536-well white, solid-bottom plates using a FRD dispenser, followed by addition of 23 nL of DMSO or compounds by pintool. After compound addition, 1 µL of luciferase will be added into the wells. The plates will be read in a ViewLux CCD-based plate reader.

Row | SMILES | outcome
1 | CCOC(=O)c1cccc(NC(=O)C2CCN(c3ncnc4c3nc3n4CCCCC3)CC2)c1 | inactive
2 | COc1ccc(CSc2nc(N3CCOCC3)c3c(c2C#N)CC(C)(C)OC3)cc1 | inactive
3 | COc1ccc(NC(=O)c2sc3nc(C)nc(N4CCN(c5ccccn5)CC4)c3c2C)c(OC)c1 | inactive
4 | O=C(C1CCCN(S(=O)(=O)c2ccccc2)C1)N1CCN(c2ccc(F)cc2)CC1 (stereo unspecified) | inactive
5 | Cc1ccc(Nc2nc(N3CCOCC3)nc(N3CCOCC3)n2)cc1Cl | inactive
6 | Cc1ccc(OCC(=O)Nc2ccc(-c3nc4ncccc4o3)cc2)cc1 | inactive
7 | O=C(Nn1c(SCc2ccc([N+](=O)[O-])cc2)nc2ccccc2c1=O)c1ccc(F)cc1 | inactive
8 | CS(=O)c1ccc(/C=C2\C=Cc3ccccc32)cc1 (stereo unspecified) | inactive
9 | COc1ccc(NC(C)=O)cc1NC(=O)CN1CCN(C2c3ccccc3-c3ccccc32)CC1 | inactive
10 | CC(=O)N1CCc2cc(Br)cc(S(=O)(=O)CCC(=O)Nc3c(C)n(C)n(-c4ccccc4)c3=O)c21 | inactive
11 | Cc1ccccc1NC(=O)CSc1nc2ccc(Nc3nc(N4CCOCC4)nc(N4CCOCC4)n3)cc2s1 | inactive
